Measured values from ChEMBL document CHEMBL4513216, “Probing the Open Global Health Chemical Diversity Library for Multistage-Active Starting Points for Next-Generation Antimalarials” (ACS Infect Dis, 2020).
In all, about 68,000 compounds went through this assay and about 2,700 (4%) showed an effect of 50% or more. The list comes from a sample in which strong results are over-represented; it also holds similar structures and randomly drawn compounds.

These compounds were tested on Plasmodium berghei (assay: Screen against P. berghei liver stage (PbLuc), transformed with Luciferase, at 2uM). Settings: tested at 2 uM.
Type: functional, HepG2

Row | Compound | INHIBITION [%]
1 | COCCN1CCCC2(CCN(c3nccnc3N(C)C)C2)C1=O (stereo not given) | -38.59
2 | COC1[C@@H]2CC[C@H]1CN(c1nc(C)nc3sccc13)C2 (stereo not given in full) | 32.26
3 | Cc1ccc(C(=O)N2CCN(C(=O)Nc3ccccn3)CC2)o1 | 60.93
4 | CC(c1ccon1)N(C)S(=O)(=O)NCc1ccccc1 (stereo not given) | -6.7
5 | Cn1cnc2c1CCN(Cc1csc(-c3ccccc3)n1)C2 | 6.3
6 | Cc1ccsc1CN1C[C@@H]2CN(Cc3cccnc3)CCO[C@@H]2C1 | 4.26
7 | Cc1noc(C)c1C(=O)NCC(c1ccsc1)N(C)C (stereo not given) | -12.82
8 | c1cnc(N2CCC(c3csc(Nc4cnccn4)n3)CC2)nc1 | -41.06
9 | CC(C)c1noc(OCC(=O)N(C)C(C)C)n1 | -6.48
10 | Cc1cc(C)n(C2CCCN(C(=O)CCNS(C)(=O)=O)C2)n1 (stereo not given) | 15.31
11 | Cc1cc(C)c(CNC(=O)NCc2cc(F)cc(F)c2)c(=O)[nH]1 | 23.42
12 | c1cc(CN2CCC3(CC2)COC(COCC2CC2)C3)cs1 (stereo not given) | -9.14
13 | CN(C)C(=O)c1cc2c(s1)CCN(C(=O)CCCN1CCCCC1)C2 | 17.2
14 | CCN1C(=O)CCCC12CCCN(C(=O)c1cnccn1)C2 (stereo not given) | -41.21
15 | O=C(CC[C@@H]1CCCN2CCCC[C@H]12)NCCc1cc(O)ncn1 | -20.38
16 | Fc1cccc(-c2nc(CN3CCOC(Cn4cncn4)C3)co2)c1 (stereo not given) | 16.51
17 | O=C(CN1CCCC(c2noc(C3CC3)n2)C1)N1CCCC1 (stereo not given) | 19.45
18 | Cc1cc(CN2CCCC2c2c(C)nn(C)c2Cl)on1 (stereo not given) | -50.23
19 | Cc1ccc(N2C[C@H]3OCC[C@H]3[C@H](C(=O)NCC3CC3)C2)nn1 | -11.4
20 | CCN1CCN(C2CCN(Cc3noc(C)n3)CC2)C1=O | 62.13
21 | CS(=O)(=O)NC[C@]12COC[C@H]1CN(CC1CCCC1)C2 | 13.65
22 | O=C(c1cnc(-c2ccccn2)s1)N1CCCC(n2cccn2)C1 (stereo not given) | 51.94
23 | COc1ccc(-c2nc3c([nH]2)CCCNC3=O)cc1OC | 75.76
24 | Nc1cccnc1N1CCN(c2ccccc2)CC1 | -43.35
25 | N#Cc1cccnc1N1CCN(C(=O)CCC(=O)c2cccs2)CC1 | 53.81
26 | CN1CCN(C(=O)Cc2ccc(S(=O)(=O)C(F)F)cc2)CC1 | 63.39
27 | Cc1noc(CNc2ccc(C(=O)N3CCCC(C)C3)cc2C)n1 (stereo not given) | 31.57

Row | Compound | INHIBITION [%]
28 | CC(C)n1cc(-n2cc3nc(N4CCOCC4)[nH]cc-3c2=O)cn1 | 53.22
29 | c1ccc(Cn2cccn2)c(CN2CCC3(CCCNC3)C2)c1 (stereo not given) | 31.9
30 | Cc1cn2nc(N3CCCC3C(=O)N3CCOCC3)sc2n1 (stereo not given) | -11.41
31 | O=c1[nH]c2cn(-c3ccc(F)cc3)c(=O)n2n1Cc1cccc(Cl)c1 | 58
32 | COc1ccc(C(=O)N2CCCC(n3nc(C)nc3C)C2)c(OC)c1 (stereo not given) | -42.39
33 | CC(Cn1ccnc1)NC(=O)N1CCN(Cc2cccnc2)CC1 (stereo not given) | -36.13
34 | Cc1cc(C)c2cc(CNC3CCCCC3)c3nn(C)c(=O)n3c2c1 | 14.26
35 | Cn1cnnc1C1CCCN(C(=O)c2cc(Cl)c3c(c2)OCO3)C1 (stereo not given) | 3.9
36 | COc1cc(CCC(=O)NC(C)C(=O)O)ccc1OCC(F)(F)F (stereo not given) | -16.42
37 | O=C1CC(c2ccc(CO)o2)c2cnn(Cc3ccco3)c2N1 (stereo not given) | -1.11
38 | CN(c1ccc(F)cc1)S(=O)(=O)c1cc2c(c(C(=O)O)c1)OCCO2 | 26.75
39 | CN(C)Cc1ccccc1CN(C)C(=O)c1ccoc1 | 16.49
40 | CC(=O)Nn1ccc2c(nnc3c(-c4ccc(F)cc4)cnn32)c1=O | -27.89
41 | CS(=O)(=O)c1ccccc1NCc1ccc(Cn2ccnc2)cc1 | 6.78
42 | Cc1noc(C)c1-c1cnc(CC2CCN(C(=O)c3cc[nH]n3)C2)cn1 (stereo not given) | -26.24
43 | COC(=O)N1CCCC(C(=O)NCc2cc3cccc(OC)c3o2)C1 (stereo not given) | 33.01
44 | COc1cc(OC)c(C2CC(=O)Oc3cc(C)[nH]c(=O)c32)c(OC)c1 (stereo not given) | 14.96
45 | CSC1(CNC(=O)NC(C)Cc2cccc(F)c2)CCOCC1 (stereo not given) | 16.49
46 | CN(C)S(=O)(=O)N1CCC(Oc2ccccn2)CC1 | -19.47
47 | CS(=O)(=O)Cc1nc(CN2CCc3ccccc3CC2)cs1 | 41.05
48 | CN(C)C(=O)c1cccc(CN2CCOC(Cn3cncn3)C2)c1 (stereo not given) | 74.35
49 | O=C(c1ccoc1)N1CCOCC2(CCN(Cc3cccs3)C2)C1 (stereo not given) | 3.11
50 | CC1CCCN(Cc2csc(-c3ncccn3)n2)CC1 (stereo not given) | 53.03
51 | O=C1CC(c2ccc(C(=O)O)cc2)c2ncn(-c3cccc(F)c3)c2N1 (stereo not given) | -20.06
52 | Cc1nnc(N2CCCC3(CN(Cc4cnn(C)c4)CCO3)C2)o1 (stereo not given) | 16.39
53 | O=C(NC1CC1)[C@H]1C[C@@H]2CCN(Cc3ccc4c(c3)OCO4)C[C@@H]2O1 | 14
54 | COc1cc(NCCNC(=O)c2ccc3[nH]ccc3c2)cc(OC)c1 | 57.75

Row | Compound | INHIBITION [%]
55 | N#Cc1c(Cl)nsc1NCc1cccnc1OCC(F)(F)F | 5.94
56 | Cc1nc(CO[C@H]2CN(Cc3cccs3)[C@@H]3COC[C@H]23)cs1 | 56.76
57 | CCCc1cc(NCCCC2CCOC2)n2nccc2n1 (stereo not given) | 26.35
58 | Cc1nc(C)n(CC2CN(S(C)(=O)=O)Cc3nccn3C2)n1 (stereo not given) | 26.66
59 | CCc1nnc2n1CCN(C(=O)C(C)COCc1ccccc1)C2 (stereo not given) | -32.2
60 | CNc1nc2c(c(C(=O)N3CCCC3)n1)CN(Cc1cc(C)no1)CC2 | 10.63
61 | c1ccc(CN2CCC(CNc3ncnc4c3CCNCC4)CC2)cc1 | 70.58
62 | CCN(CC)S(=O)(=O)N1CCCC1c1cccc(Nc2ncc(C)s2)n1 (stereo not given) | 56.16
63 | Cc1cc(C2CCC2)nc(N2CCC3(CCCNC3=O)C2)n1 (stereo not given) | 4.74
64 | CCc1ncc(S(C)(=O)=O)c(C2CCCNC2)n1 (stereo not given) | 18.8
65 | CN(C)C(C(=O)N1CC(Oc2ccccc2F)C1)c1ccccc1F (stereo not given) | 19.07
66 | O=C(COc1cccc(Cl)c1)N1CCOCC1c1ncon1 (stereo not given) | -6.71
67 | O=C(CN1C=Nc2ccccc2S1(=O)=O)NCCc1cccs1 | 6.12
68 | COc1ncnc2c1CCN(C(=O)NCc1cccnc1)CC2 | 46.02
69 | CCOC(=O)N1CCN(C(=O)c2cc(-c3ccc(C)cc3)on2)CC1 | 21.28
70 | COc1cccc(C2CC(=O)Nc3nc(N4CCCCC4)sc32)c1OC (stereo not given) | -18.15
71 | CN(CCOc1cccc(F)c1)Cc1nc2c(cnn2C)c(=O)[nH]1 | 47.87
72 | Cc1ccc2nc(CN3CCN(C4CCCC4)C(=O)C3)cc(O)c2c1 | -87.32
73 | CC(=O)N1CCC(c2cccc(-c3cccc(C(=O)O)c3)n2)CC1 | 23.7
74 | CC(=O)Nc1cccc(C(=O)Nc2cnc3n2CCCC3)c1 | 19.61
75 | CSc1ccc(NCC(=O)NC(=O)NCC(F)(F)F)cc1F | 18.63
76 | O=C(Cc1ccc(CO)cc1)N1CCN(CC2CC2)[C@@H]2CS(=O)(=O)C[C@@H]21 | 63.46
77 | CSCC(C)(O)CNS(=O)(=O)c1ccc(F)cc1 (stereo not given) | -40
78 | CCN(C)C1CCCc2nc(C)sc21 (stereo not given) | 9.52
79 | CCOCC(=O)N1C[C@@H](NC(C)=O)[C@H](c2ccc(OC)cc2)C1 | 20.15
80 | Cc1cc(C)nc(NCCC(=O)NCCn2ccnc2C)n1 | 28.4
81 | COc1ccc(Cn2cc(C(=O)N(C)Cc3cnccn3)nn2)cc1 | -21.09

Row | Compound | INHIBITION [%]
82 | Cn1ccnc1CN1CC[C@@H](NS(C)(=O)=O)[C@@H]1Cc1cccnc1 | -29.46
83 | O=C1CN(C(=O)c2cc(-c3ccco3)nc3c(Cl)cccc23)CCN1 | 38.83
84 | O=C(c1c[nH]c2ccccc2c1=O)N1CCSCC1 | 40.47
85 | Cc1nn(C)c(C)c1CN(C)S(=O)(=O)c1c(C)n[nH]c1C | 16.49
86 | Cc1ccc2c(c1)c(CNC(=O)C1CCCN(CC(N)=O)C1)nn2C (stereo not given) | -1.87
87 | CCS(=O)(=O)N(C)CCCNC(=O)c1cc(Cl)cc2cccnc12 | 61.08
88 | O=C(NCC1CCC(c2nnc(-c3cccnc3)o2)CC1)C1CC1 (stereo not given) | 43.77
89 | Cc1nnc(SCCNc2cc(C3CC3)ncn2)s1 | 12.17
90 | OCCOc1ccc(NCc2cccc3cccnc23)cn1 | 67.44
91 | Cc1nccn1C1CCCN(C(=O)c2sccc2-n2cnnn2)C1 (stereo not given) | -13.92
92 | CN(C)S(=O)(=O)N1CC[C@]2(C[C@H](OCc3ccncc3)CO2)C1 | 9.65
93 | N#Cc1c(N2CCCN(C3CCOCC3)CC2)nc2ccccn12 | 14.2
94 | COCCN1C[C@@H](C(=O)O)[C@H](c2ccccc2C)C1 | 42.2
95 | CC(C)NC(=O)C1CCc2nnc(CNC(=O)C3CC3)n21 (stereo not given) | 52.23
96 | CC(C)OCCn1nnnc1Cc1ccc(Br)cc1 | -21.99
97 | CCC(NC(=O)c1nn(C)cc1C(=O)O)c1ccccc1 (stereo not given) | 49.95
98 | COc1ccc2c(C)c(C(=O)NCC3CN(S(C)(=O)=O)CCO3)oc2c1 (stereo not given) | 60.71
99 | O=C(Nc1ccccc1)N1CC(C(=O)N2CCCC2)C2(CCOCC2)C1 (stereo not given) | 51.72
100 | COC(=O)c1sc2cccc(F)c2c1CNC(=O)C1CCCO1 (stereo not given) | 50.3
101 | Cc1cc(CNc2nccc(N)n2)c2[nH]c(C)c(C)c2c1 | -5.41
102 | Cc1nn2cccnc2c1C(=O)N1CCCC(n2cccn2)C1 (stereo not given) | -21.72
103 | NC(=O)c1cnn2c1NCC(CNCC1(c3ccccc3)CCCC1)C2 (stereo not given) | -181.66
104 | Cc1nn(C)c(N(C)C)c1CNCc1cccc(Cn2cccn2)c1 | 50.32
105 | Cc1ccc(CNC(C)c2ccc(N3CCN(C)CC3)c(F)c2)o1 (stereo not given) | 14.89
